Assay results taken from article PMC10812921, “Transcriptional Coactivator BOB1 (OBF1, OCA-B) Modulates the Specificity of DNA Recognition by the POU-Domain Factors OCT1 and OCT2 in a Monomeric Configuration”.

Assays:
POU1 (OCT1 POU domain) = POU1 (OCT1 POU domain) (human, UniProt P14859 260-458); assay: EMSA-SELEX-seq; no BOB1; 20 mM Tris-HCl pH 7.6, 140 mM NaCl, 10% glycerol, 0.5 mM EDTA, 0.05% Triton X-100, 0.1 mg/mL BSA, 0.1 mg/mL poly(dI-dC), 5 mM DTT, room temperature, 20 min; high values mean tight binding; settings: protein: recombinant; dsDNA, one strand shown
Chain of POU1 (OCT1 POU domain) (P14859 260-458): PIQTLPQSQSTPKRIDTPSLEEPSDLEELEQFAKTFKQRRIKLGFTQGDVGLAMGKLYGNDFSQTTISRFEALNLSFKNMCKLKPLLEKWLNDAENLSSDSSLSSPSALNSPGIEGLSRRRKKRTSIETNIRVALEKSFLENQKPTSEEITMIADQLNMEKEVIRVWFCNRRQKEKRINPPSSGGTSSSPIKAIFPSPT
Outline: (§1)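 Binding preference is the percentage of sequenced 8-mers matching a motif pattern. Tagged POU-domain proteins expressed in E. coli BL21 were purified under denaturing conditions and renatured. For binding, 30 ng protein met 300 ng of a PCR-amplified double-stranded random 35-nt library, with or without 28 ng coactivator protein, in 20 μL Tris–HCl pH 7.6 binding buffer for 20 min at RT. Complex bands were cut from native 6% PAGE, eluted and PCR-amplified over four rounds, then Illumina-sequenced.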

POU2 (OCT2 POU domain) = molecular target: T1, POU2 (OCT2 POU domain) (human, UniProt P09086 175-386); assay: as above; settings: protein: recombinant; dsDNA, one strand shown
T1 sequence: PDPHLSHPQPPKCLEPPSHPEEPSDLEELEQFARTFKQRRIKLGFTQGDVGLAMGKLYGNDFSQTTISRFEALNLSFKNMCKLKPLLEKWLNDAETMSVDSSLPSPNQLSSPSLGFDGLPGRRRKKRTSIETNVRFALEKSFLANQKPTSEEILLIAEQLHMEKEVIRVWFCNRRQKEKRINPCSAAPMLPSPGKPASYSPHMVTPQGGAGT
Outline: as §1

[1] = molecular target: POU1 (OCT1 POU domain);BOB1 (OBF1, OCA-B) (human;human, UniProt P14859;Q16633 260-458;1-256, |); assay: EMSA-SELEX-seq; with BOB1 (ternary complex band); 20 mM Tris-HCl pH 7.6, 140 mM NaCl, 10% glycerol, 0.5 mM EDTA, 0.05% Triton X-100, 0.1 mg/mL BSA, 0.1 mg/mL poly(dI-dC), 5 mM DTT, room temperature, 20 min; high values mean tight binding; settings: protein: recombinant;recombinant; copies: 1;1; dsDNA, one strand shown
Outline: as §1

[2] = molecular target: T2, POU2 (OCT2 POU domain);BOB1 (OBF1, OCA-B) (human;human, UniProt P09086;Q16633 175-386;1-256, |); assay: as above; settings: protein: recombinant;recombinant; copies: 1;1; dsDNA, one strand shown
T2 sequence 1: T1 sequence
T2 sequence 2: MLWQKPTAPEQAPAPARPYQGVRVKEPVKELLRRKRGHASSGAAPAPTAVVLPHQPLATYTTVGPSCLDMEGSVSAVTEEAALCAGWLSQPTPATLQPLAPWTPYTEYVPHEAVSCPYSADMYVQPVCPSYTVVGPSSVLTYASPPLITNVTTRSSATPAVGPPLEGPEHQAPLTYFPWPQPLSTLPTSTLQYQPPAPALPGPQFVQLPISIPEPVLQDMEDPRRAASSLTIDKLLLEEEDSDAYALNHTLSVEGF
Outline: as §1

Sequence | binding signal (POU1 (OCT1 POU domain)) | binding signal (POU2 (OCT2 POU domain)) | binding signal [1] | binding signal [2]
AGCAGAAA | 0.0374 % of ANNNNAAN 8-mers | 0.0339 % of ANNNNAAN 8-mers | 0.0336 % of ANNNNAAN 8-mers | 0.0281 % of ANNNNAAN 8-mers
AGAGCAAT | 0.0355 % of ANNNNAAN 8-mers | 0.0443 % of ANNNNAAN 8-mers | 0.0332 % of ANNNNAAN 8-mers | 0.0363 % of ANNNNAAN 8-mers
ACCGAAAT | 0.0404 % of ANNNNAAN 8-mers | 0.0426 % of ANNNNAAN 8-mers | 0.0437 % of ANNNNAAN 8-mers | 0.0479 % of ANNNNAAN 8-mers
AAAATAAG | 0.13 % of ANNNNAAN 8-mers | 0.125 % of ANNNNAAN 8-mers | 0.148 % of ANNNNAAN 8-mers | 0.114 % of ANNNNAAN 8-mers
AAAAGAAG | 0.0629 % of ANNNNAAN 8-mers | 0.076 % of ANNNNAAN 8-mers | 0.0679 % of ANNNNAAN 8-mers | 0.071 % of ANNNNAAN 8-mers
ACTACAAC | 0.0122 % of ANNNNAAN 8-mers | 0.0196 % of ANNNNAAN 8-mers | 0.0164 % of ANNNNAAN 8-mers | 0.0173 % of ANNNNAAN 8-mers
AGCCTAAC | 0.0153 % of ANNNNAAN 8-mers | 0.0144 % of ANNNNAAN 8-mers | 0.0109 % of ANNNNAAN 8-mers | 0.0157 % of ANNNNAAN 8-mers
ATTAAAAG | 0.149 % of ANNNNAAN 8-mers | 0.171 % of ANNNNAAN 8-mers | 0.115 % of ANNNNAAN 8-mers | 0.102 % of ANNNNAAN 8-mers
AATAGAAT | 0.113 % of ANNNNAAN 8-mers | 0.136 % of ANNNNAAN 8-mers | 0.0921 % of ANNNNAAN 8-mers | 0.121 % of ANNNNAAN 8-mers
AGACTAAT | 0.0744 % of ANNNNAAN 8-mers | 0.102 % of ANNNNAAN 8-mers | 0.0507 % of ANNNNAAN 8-mers | 0.066 % of ANNNNAAN 8-mers
AATTGAAT | 0.203 % of ANNNNAAN 8-mers | 0.238 % of ANNNNAAN 8-mers | 0.127 % of ANNNNAAN 8-mers | 0.125 % of ANNNNAAN 8-mers
ATGACAAA | 0.0622 % of ANNNNAAN 8-mers | 0.0639 % of ANNNNAAN 8-mers | 0.0539 % of ANNNNAAN 8-mers | 0.0479 % of ANNNNAAN 8-mers
AGCACAAG | 0.0168 % of ANNNNAAN 8-mers | 0.0196 % of ANNNNAAN 8-mers | 0.0183 % of ANNNNAAN 8-mers | 0.0124 % of ANNNNAAN 8-mers
ACATGAAA | 0.0671 % of ANNNNAAN 8-mers | 0.0708 % of ANNNNAAN 8-mers | 0.0823 % of ANNNNAAN 8-mers | 0.0619 % of ANNNNAAN 8-mers
ACATCAAA | 0.0374 % of ANNNNAAN 8-mers | 0.0391 % of ANNNNAAN 8-mers | 0.0363 % of ANNNNAAN 8-mers | 0.0239 % of ANNNNAAN 8-mers
ATTGGAAT | 0.141 % of ANNNNAAN 8-mers | 0.18 % of ANNNNAAN 8-mers | 0.0968 % of ANNNNAAN 8-mers | 0.0966 % of ANNNNAAN 8-mers
AAACCAAG | 0.0233 % of ANNNNAAN 8-mers | 0.0161 % of ANNNNAAN 8-mers | 0.0293 % of ANNNNAAN 8-mers | 0.0198 % of ANNNNAAN 8-mers
AGGTGAAT | 0.108 % of ANNNNAAN 8-mers | 0.119 % of ANNNNAAN 8-mers | 0.071 % of ANNNNAAN 8-mers | 0.102 % of ANNNNAAN 8-mers
AGTTGAAT | 0.0927 % of ANNNNAAN 8-mers | 0.119 % of ANNNNAAN 8-mers | 0.0667 % of ANNNNAAN 8-mers | 0.0834 % of ANNNNAAN 8-mers
AGAAGAAT | 0.0515 % of ANNNNAAN 8-mers | 0.0737 % of ANNNNAAN 8-mers | 0.0597 % of ANNNNAAN 8-mers | 0.0603 % of ANNNNAAN 8-mers
ATGACAAG | 0.0404 % of ANNNNAAN 8-mers | 0.0351 % of ANNNNAAN 8-mers | 0.0336 % of ANNNNAAN 8-mers | 0.0289 % of ANNNNAAN 8-mers
ACGAGAAC | 0.0179 % of ANNNNAAN 8-mers | 0.0178 % of ANNNNAAN 8-mers | 0.0156 % of ANNNNAAN 8-mers | 0.0165 % of ANNNNAAN 8-mers
AGGTAAAA | 0.129 % of ANNNNAAN 8-mers | 0.1 % of ANNNNAAN 8-mers | 0.146 % of ANNNNAAN 8-mers | 0.085 % of ANNNNAAN 8-mers
AGACCAAA | 0.0179 % of ANNNNAAN 8-mers | 0.0213 % of ANNNNAAN 8-mers | 0.0246 % of ANNNNAAN 8-mers | 0.0239 % of ANNNNAAN 8-mers
ATCTAAAA | 0.0564 % of ANNNNAAN 8-mers | 0.0524 % of ANNNNAAN 8-mers | 0.0535 % of ANNNNAAN 8-mers | 0.0669 % of ANNNNAAN 8-mers
ATACGAAT | 0.0908 % of ANNNNAAN 8-mers | 0.101 % of ANNNNAAN 8-mers | 0.0687 % of ANNNNAAN 8-mers | 0.0759 % of ANNNNAAN 8-mers
AAGGGAAG | 0.05 % of ANNNNAAN 8-mers | 0.0541 % of ANNNNAAN 8-mers | 0.0511 % of ANNNNAAN 8-mers | 0.0388 % of ANNNNAAN 8-mers
ACGTAAAT | 0.217 % of ANNNNAAN 8-mers | 0.172 % of ANNNNAAN 8-mers | 0.232 % of ANNNNAAN 8-mers | 0.147 % of ANNNNAAN 8-mers
ATAGTAAT | 0.116 % of ANNNNAAN 8-mers | 0.148 % of ANNNNAAN 8-mers | 0.0702 % of ANNNNAAN 8-mers | 0.0867 % of ANNNNAAN 8-mers
AAGTGAAA | 0.0721 % of ANNNNAAN 8-mers | 0.0587 % of ANNNNAAN 8-mers | 0.0788 % of ANNNNAAN 8-mers | 0.0627 % of ANNNNAAN 8-mers
